Source: the OligoGym collection

The sequences below were run against EIF1 (assay: pooled miR-30 sensor sort-seq; sequence = guide strand). Details: shRNA.
Also: reference of the scale not given here.

Row | Sequence | sensor-assay potency score (higher = more potent)
1 | TTTTATCGTAATCATCAGCGAT | -0.796
2 | TTATATGGATATAATCCTCAGT | -0.502
3 | TCAATTACAGTACCATTGCAGG | -1.4
4 | TGTAGCTGAATTACTTCTCCAT | 0.149
5 | TTACTTGCATCAGCAAAGGGGT | -1.07
6 | TTGCAGGCAAACTTTTTCTTAA | -0.992
7 | TTGGACAGTAGTAAGGGTCTTC | 0.328

Each sequence was assayed against EIF2B2 in the same assay as above. Details: shRNA.

Row | Sequence | sensor-assay potency score (higher = more potent)
8 | TAACACACTACTGAACCAGAAA | -0.956
9 | TTTAACACACTACTGAACCAGA | -0.372
10 | TATGAAATGAGTCTTCTTCATT | -1.13
11 | TAATCTTGAGCACTCTCCGCAC | -0.531
12 | TTATGTTTAACACACTACTGAA | -0.666
13 | TATGTTTAACACACTACTGAAC | -1.15
14 | ATCCTCTCTGACAACTCCGAGC | -1.34
15 | TTGACTCTTGACATAACGGCAA | -0.00739
16 | TGACTCTTGACATAACGGCAAA | -1.53
17 | TAGAGTTCACTCATCAGGCGGT | 0.258
18 | TCTCTGACAACTCCGAGCCCTT | -1.5
19 | ATAATCTTGAGCACTCTCCGCA | 0.402

The sequences below were run against EIF3K in the same assay as above. Details: shRNA.

Row | Sequence | sensor-assay potency score (higher = more potent)
20 | TACCCTTGAGCAACTTGCCCAC | -0.487
21 | TGATGCTGGACACACTGTCAAA | -1.61
22 | TTCTTGATGTGCCTGGTCGATC | -1.05
23 | TTGATGTGCCTGGTCGATCATG | -1.46
24 | TTGCACAGGGTGAAGTCTGTGT | -0.115
25 | TTCTCCACAATGTTCTTGGGTT | -0.486
26 | TACAGATGAAGATCTGCCCCGA | 0.0464
27 | TATACCTTCCAAGAGGTCCATG | -1.12
28 | TTGGCTACAGATGAAGATCTGC | 0.0721
29 | TATTTGCTCATCCACACCTTTA | -1.23
30 | ATCTTCTCCACAATGTTCTTGG | -0.584
31 | TAAACTTTCGGACAGAGTCTTC | -0.691

Each sequence was assayed against EIF3M in the same assay as above. Details: shRNA.

Row | Sequence | sensor-assay potency score (higher = more potent)
32 | TTAACAACTGCAGTCTCAGAGA | -0.725
33 | TACAGGAGTATTCTTATCCATC | -1.23
34 | AACATCATCAGCTCCAATCTGA | 0.0943
35 | TTGCTTAACAACTGCAGTCTCA | -0.8
36 | ATCTTCTTCACTGATGTCGATG | -1.42
37 | TGAAGCAGCATCACTCTTCTTA | 0.0165
38 | TAAAGTAGTCTTAAAAGGGTGT | 0.205
39 | AACATCTTTATCATCCTCCTTC | 0.329
40 | TTGTCCTCTGTGTAACTTCCGA | -0.798
